Data published in PubChem BioAssay AID1347146 (National Center for Advancing Translational Sciences (NCATS), 2019).
Records with an inconclusive call do not appear. A number with no mark means an inactive call. Active and inactive are the calls of the source. The call rests on the fitted dose curve; in most records, active means well fitted inhibition curve with a large enough effect; inconclusive means small, poorly fitted or top-dose-only effect; inactive means no such curve, though single readings can be large or run the other way.
Potency means the concentration at half of the fitted maximal effect.
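Wherever activity change, negative = inhibition is given: plate controls were DMSO without inhibitor for no effect and no-enzyme control for full effect.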

What follows are compounds tested against Nicotinamide N-methyltransferase (Homo sapiens) (UniProt P40261) (assay: qHTS Assay for Inhibitors of N-terminal methyltransferase 1 (NTMT1): NNMT MTaseGlo counterscreen assay). Conditions: NNMT enzyme, MTase-Glo luminescence counterscreen; series mostly up to 57.1 µM; activity change, negative = inhibition: at the top concentration.
Sequence of Nicotinamide N-methyltransferase (Homo sapiens) (P40261 whole entry, looked up): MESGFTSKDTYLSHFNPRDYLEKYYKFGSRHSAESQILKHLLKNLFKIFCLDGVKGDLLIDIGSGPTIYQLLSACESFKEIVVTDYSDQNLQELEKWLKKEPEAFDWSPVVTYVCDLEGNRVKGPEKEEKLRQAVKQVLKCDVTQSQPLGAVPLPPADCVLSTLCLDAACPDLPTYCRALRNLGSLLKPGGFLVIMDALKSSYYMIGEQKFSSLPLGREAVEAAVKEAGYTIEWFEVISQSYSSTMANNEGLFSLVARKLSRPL
Procedure, shortened: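 Luminescent MTase-Glo read-out of SAH from nicotinamide methylation: 1 µM nicotinamide, 100 µM SAM, 125 nM NNMT, 30 min RT after ~15 min compound preincubation. Values normalized to no-enzyme/DMSO controls, Hill-fitted.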
With `CCCc1cc(C)[nH]c(=O)c1CNC(=O)c1cc(-c2ccc(N3CCN(C(C)C)CC3)nc2)cc2c1cnn2C(C)C` the “activity change, negative = inhibition” value was -18%.
`Cc1[nH]c(=O)c(C#N)cc1-c1ccc2nccn2c1` was tested, and the “activity change, negative = inhibition” value was -11.5%.
`Nc1nc(Nc2ccccc2)nc2c1ncn2[C@@H]1O[C@H](CO)[C@@H](O)[C@H]1O` was tested, and the “activity change, negative = inhibition” value was -12%.
With `CCCCNc1ccc(C(=O)OCCN(C)C)cc1` the “activity change, negative = inhibition” value was -6.3%.
In the case of `OC[C@H]1O[C@H](n2cnc3c(N[C@H]4CCC[C@@H]4O)ncnc32)[C@H](O)[C@@H]1O`, the “activity change, negative = inhibition” value is reported as 2.19%.
In the case of `C=CCN1CCc2c(cc(O)c(O)c2Cl)C(c2ccccc2)C1` (configuration not stated), the “activity change, negative = inhibition” value is reported as -10.9%.
For `Oc1ccc(Cn2cc[nH]c2=S)cc1`, the “activity change, negative = inhibition” value was -10.6%.
With `COc1cc2c(NC3CCN(CC4CCCCC4)CC3)nc(N3CCCCC3)nc2cc1OCCCN1CCCCC1` the “activity change, negative = inhibition” value was -2.71%.
For `N=C(N)c1ccc(OCCCCCOc2ccc(C(=N)N)cc2)cc1` (tested in a mixture with another compound), the “activity change, negative = inhibition” value was -16.6%.
For `Clc1nccc2c1ccc1ccccc12`, the “activity change, negative = inhibition” value was -13.2%.
In the case of `O=C1Nc2ccc(I)cc2/C1=C/c1cc(Br)c(O)c(Br)c1`, the Potency is reported as 25.1 µM (active).
`Nc1nc2ccc(Cl)cc2c2nc(-c3ccco3)nn12` was tested, and the “activity change, negative = inhibition” value was -8.24%.
`NCCc1ccc(O)c(O)c1` was tested, and the “activity change, negative = inhibition” value was -6.57%.
For `Cc1ccc(S(=O)(=O)/C=C/C#N)cc1`, the Potency was 15.8 µM (active).
`N.N.N.N.N.N.N.N.N.N.N.N.N.N.O.O.[Ru+4].[Ru+5].[Ru+5]` was tested, and the “activity change, negative = inhibition” value was -1.41%.
`COc1cc2c(NC3CCN(C(C)C)CC3)nc(N3CCCN(c4ccccc4)CC3)nc2cc1OCCCN1CCCC1` was tested, and the “activity change, negative = inhibition” value was -4.98%.
With `CC1=C(\C=C/C(C)=C/C=C\C(C)=C\C(=O)O)C(C)(C)CCC1` the “activity change, negative = inhibition” value was -8.2%.
